Data published in paper PMC11062922 (Nature Chemical Biology, 2023).
Read-outs that look alike come from different tables or passages of the source.

Assays:
CIT = test system: CIT; set-up: species or system human, MV4-11 + K-562 + COLO205 + SK-N-BE2 + OVCAR-8; conditions: read-out: apparent Kd; compound concentrations: 100 nM and 1000 nM (sheet 'Samples'), CATDS: 0.16560503181349201; n = 1
CSNK1A1 = test system: CSNK1A1; set-up: species or system human, MV4-11 + K-562 + COLO205 + SK-N-BE2 + OVCAR-8; conditions: read-out: apparent Kd; compound concentrations: 100 nM and 1000 nM (sheet 'Samples'), CATDS: 0.105298123149642; n = 1
CSNK1D = test system: CSNK1D; set-up: species or system human, MV4-11 + K-562 + COLO205 + SK-N-BE2 + OVCAR-8; conditions: read-out: apparent Kd; compound concentrations: 100 nM and 1000 nM (sheet 'Samples'), CATDS: 0.38029539442901; n = 1
CSNK1E = test system: CSNK1E; set-up: species or system human, MV4-11 + K-562 + COLO205 + SK-N-BE2 + OVCAR-8; conditions: read-out: apparent Kd; compound concentrations: 100 nM and 1000 nM (sheet 'Samples'), CATDS: 0.17601881181755799; n = 1
MAPK14 = test system: MAPK14; set-up: species or system human, MV4-11 + K-562 + COLO205 + SK-N-BE2 + OVCAR-8; conditions: read-out: apparent Kd, compound concentrations: 100 nM and 1000 nM (sheet 'Samples'), n = 1
MAPKAPK2 = test system: MAPKAPK2; set-up: species or system human, MV4-11 + K-562 + COLO205 + SK-N-BE2 + OVCAR-8; conditions: read-out: apparent Kd, compound concentrations: 100 nM and 1000 nM (sheet 'Samples'), n = 1
PKN3 = test system: PKN3; set-up: species or system human, MV4-11 + K-562 + COLO205 + SK-N-BE2 + OVCAR-8; conditions: read-out: apparent Kd; compound concentrations: 100 nM and 1000 nM (sheet 'Samples'), CATDS: 0.10775551436498899; n = 1
CDK7 = test system: CDK7; set-up: species or system human, MV4-11 + K-562 + COLO205 + SK-N-BE2 + OVCAR-8; conditions: read-out: apparent Kd; compound concentrations: 100 nM and 1000 nM (sheet 'Samples'), CATDS: 4.9338137384748702E-2; n = 1
ERCC2 = test system: ERCC2; set-up: species or system human, MV4-11 + K-562 + COLO205 + SK-N-BE2 + OVCAR-8; conditions: read-out: apparent Kd; compound concentrations: 100 nM and 1000 nM (sheet 'Samples'), CATDS: 5.1368063894958502E-2; n = 1
FER = test system: FER; set-up: species or system human, MV4-11 + K-562 + COLO205 + SK-N-BE2 + OVCAR-8; conditions: read-out: apparent Kd; compound concentrations: 100 nM and 1000 nM (sheet 'Samples'), CATDS: 5.6215291988472402E-2; n = 1
GAK = test system: GAK; set-up: species or system human, MV4-11 + K-562 + COLO205 + SK-N-BE2 + OVCAR-8; conditions: read-out: apparent Kd; compound concentrations: 100 nM and 1000 nM (sheet 'Samples'), CATDS: 4.9289180471638903E-2; n = 1
MAPK10 = test system: MAPK10; set-up: species or system human, MV4-11 + K-562 + COLO205 + SK-N-BE2 + OVCAR-8; conditions: read-out: apparent Kd; compound concentrations: 100 nM and 1000 nM (sheet 'Samples'), CATDS: 5.8204150926545503E-2; n = 1
MAPK9 = test system: MAPK9; set-up: species or system human, MV4-11 + K-562 + COLO205 + SK-N-BE2 + OVCAR-8; conditions: read-out: apparent Kd; compound concentrations: 100 nM and 1000 nM (sheet 'Samples'), CATDS: 5.1291573819888199E-2; n = 1
NLK = test system: NLK; set-up: species or system human, MV4-11 + K-562 + COLO205 + SK-N-BE2 + OVCAR-8; conditions: read-out: apparent Kd; compound concentrations: 100 nM and 1000 nM (sheet 'Samples'), CATDS: 0.64871625608349803; n = 1
PAK4 = test system: PAK4; set-up: species or system human, MV4-11 + K-562 + COLO205 + SK-N-BE2 + OVCAR-8; conditions: read-out: apparent Kd; compound concentrations: 100 nM and 1000 nM (sheet 'Samples'), CATDS: 5.1367607354333399E-2; n = 1
PIP4K2C = test system: PIP4K2C; set-up: species or system human, MV4-11 + K-562 + COLO205 + SK-N-BE2 + OVCAR-8; conditions: read-out: apparent Kd; compound concentrations: 100 nM and 1000 nM (sheet 'Samples'), CATDS: 6.1444231758823603E-2; n = 1
PTK2B = test system: PTK2B; set-up: species or system human, MV4-11 + K-562 + COLO205 + SK-N-BE2 + OVCAR-8; conditions: read-out: apparent Kd; compound concentrations: 100 nM and 1000 nM (sheet 'Samples'), CATDS: 5.2093058874082297E-2; n = 1
Q6ZSR9 = Q6ZSR9 (human, UniProt Q6ZSR9); set-up: species or system MV4-11 + K-562 + COLO205 + SK-N-BE2 + OVCAR-8; conditions: read-out: apparent Kd; compound concentrations: 100 nM and 1000 nM (sheet 'Samples'), CATDS: 4.2380052385305601E-2; n = 1
Q6ZSR9, sequence (Q6ZSR9 whole entry, looked up): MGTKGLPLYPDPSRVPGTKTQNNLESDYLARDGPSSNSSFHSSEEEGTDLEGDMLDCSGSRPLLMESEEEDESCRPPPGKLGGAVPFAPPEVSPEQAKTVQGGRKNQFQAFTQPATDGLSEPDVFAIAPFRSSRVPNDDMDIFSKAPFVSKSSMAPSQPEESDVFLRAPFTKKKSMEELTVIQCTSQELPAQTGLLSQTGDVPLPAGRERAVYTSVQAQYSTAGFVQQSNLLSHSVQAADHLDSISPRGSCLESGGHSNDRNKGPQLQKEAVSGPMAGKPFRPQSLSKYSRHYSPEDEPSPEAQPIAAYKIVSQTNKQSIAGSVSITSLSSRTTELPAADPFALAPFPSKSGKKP

SIK2 = test system: SIK2; set-up: species or system human, MV4-11 + K-562 + COLO205 + SK-N-BE2 + OVCAR-8; conditions: read-out: apparent Kd; compound concentrations: 100 nM and 1000 nM (sheet 'Samples'), CATDS: 4.6797026760186898E-2; n = 1
STK3 = test system: STK3; set-up: species or system human, MV4-11 + K-562 + COLO205 + SK-N-BE2 + OVCAR-8; conditions: read-out: apparent Kd; compound concentrations: 100 nM and 1000 nM (sheet 'Samples'), CATDS: 4.17809647402431E-2; n = 1
STK4 = test system: STK4; set-up: species or system human, MV4-11 + K-562 + COLO205 + SK-N-BE2 + OVCAR-8; conditions: read-out: apparent Kd; compound concentrations: 100 nM and 1000 nM (sheet 'Samples'), CATDS: 4.6786088352923701E-2; n = 1
TNK1 = test system: TNK1; set-up: species or system human, MV4-11 + K-562 + COLO205 + SK-N-BE2 + OVCAR-8; conditions: read-out: apparent Kd; compound concentrations: 100 nM and 1000 nM (sheet 'Samples'), CATDS: 5.4278066670988299E-2; n = 1
TNK2 = test system: TNK2; set-up: species or system human, MV4-11 + K-562 + COLO205 + SK-N-BE2 + OVCAR-8; conditions: read-out: apparent Kd; compound concentrations: 100 nM and 1000 nM (sheet 'Samples'), CATDS: 7.0528629271619694E-2; n = 1

Cc1ccn2nc(-c3ccc(F)cc3)c(-c3ccncc3)c2c1.Cl [GW457859A]
potency estimated from few doses (CIT): 653 nM | potency estimated from few doses (CSNK1A1): 2070 nM | potency estimated from few doses (CSNK1D): 165 nM | potency estimated from few doses (CSNK1E): 578 nM | potency estimated from few doses (MAPK14; CATDS: 0.12679025336255401): 1200 nM | potency estimated from few doses (MAPKAPK2; CATDS: 0.125209165131694): 1240 nM | potency estimated from few doses (PKN3): 1920 nM

Cl.Cn1c(=O)c(Oc2cccc(F)c2)cc2cnc(NC3CCOCC3)nc21 [RO3304774-001]
potency estimated from few doses (CDK7): 1360 nM | potency estimated from few doses (ERCC2): 1240 nM | potency estimated from few doses (FER): 1010 nM | potency estimated from few doses (GAK): 1370 nM | potency estimated from few doses (MAPK10): 939 nM | potency estimated from few doses (MAPK14; CATDS: 6.3546758887955801E-2): 786 nM | potency estimated from few doses (MAPK9): 1240 nM | potency estimated from few doses (MAPKAPK2; CATDS: 6.9359248510779001E-2): 665 nM | potency estimated from few doses (NLK): 17.9 nM | potency estimated from few doses (PAK4): 1240 nM | potency estimated from few doses (PIP4K2C): 840 nM | potency estimated from few doses (PTK2B): 1200 nM | potency estimated from few doses (Q6ZSR9): 2060 nM | potency estimated from few doses (SIK2): 1560 nM | potency estimated from few doses (STK3): 2160 nM | potency estimated from few doses (STK4): 1560 nM | potency estimated from few doses (TNK1): 1090 nM | potency estimated from few doses (TNK2): 645 nM
